# Records with an inconclusive call do not appear. A call without a number means that no potency is given here. A number with no mark means an inactive call. The source made the active and inactive calls. The call rests on the fitted dose curve; in most records, active means well fitted inhibition curve with a large enough effect; inconclusive means small, poorly fitted or top-dose-only effect; inactive means no such curve, though single readings can be large or run the other way.
# Target: Rap guanine nucleotide exchange factor 4 (Homo sapiens) (UniProt Q8WZA2)
# Assay: Confirmatory qHTS for antagonist of cAMP-regulated guanine nucleotide exchange factor 4 (EPAC2) (AID 1645885); further: nearly all actives have a fitted effect of over 25% in size; further: potency means the concentration at half of the fitted maximal effect
# Details: EPAC2 Rap1B-BODIPY-GDP exchange fluorescence, biochemical; series mostly up to 12.7 µM
# Sequence of Rap guanine nucleotide exchange factor 4 (Homo sapiens) (Q8WZA2 whole entry, looked up): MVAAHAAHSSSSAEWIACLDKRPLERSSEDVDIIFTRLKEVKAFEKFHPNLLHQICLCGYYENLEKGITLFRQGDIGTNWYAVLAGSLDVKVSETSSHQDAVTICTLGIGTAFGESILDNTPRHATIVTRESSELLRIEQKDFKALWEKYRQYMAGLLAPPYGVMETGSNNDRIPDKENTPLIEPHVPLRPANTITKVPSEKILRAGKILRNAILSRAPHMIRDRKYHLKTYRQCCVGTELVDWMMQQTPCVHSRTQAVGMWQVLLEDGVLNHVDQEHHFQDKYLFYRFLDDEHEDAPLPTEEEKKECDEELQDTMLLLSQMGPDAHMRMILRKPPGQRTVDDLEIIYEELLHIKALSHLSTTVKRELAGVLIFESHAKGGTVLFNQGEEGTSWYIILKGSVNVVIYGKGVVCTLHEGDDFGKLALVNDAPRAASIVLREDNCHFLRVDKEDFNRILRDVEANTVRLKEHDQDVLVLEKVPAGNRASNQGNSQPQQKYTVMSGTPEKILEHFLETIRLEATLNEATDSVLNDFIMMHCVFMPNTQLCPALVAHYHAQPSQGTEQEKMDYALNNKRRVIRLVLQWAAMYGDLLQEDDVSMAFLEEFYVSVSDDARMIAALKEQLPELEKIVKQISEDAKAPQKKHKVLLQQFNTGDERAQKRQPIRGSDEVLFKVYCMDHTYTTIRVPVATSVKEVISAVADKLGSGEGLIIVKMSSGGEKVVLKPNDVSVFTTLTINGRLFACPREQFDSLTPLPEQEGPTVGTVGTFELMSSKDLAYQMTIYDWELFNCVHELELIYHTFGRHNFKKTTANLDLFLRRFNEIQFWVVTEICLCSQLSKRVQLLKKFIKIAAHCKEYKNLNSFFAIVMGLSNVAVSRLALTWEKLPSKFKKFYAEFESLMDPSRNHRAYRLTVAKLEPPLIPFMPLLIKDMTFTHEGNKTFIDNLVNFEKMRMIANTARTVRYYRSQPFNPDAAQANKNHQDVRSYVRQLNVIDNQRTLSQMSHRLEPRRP
row,Structure (SMILES),Potency
1,COc1ccc(N(C(=O)c2ccco2)S(=O)(=O)c2cc(OC)ccc2OC)cc1,inactive
2,COc1ccc(S(=O)(=O)N2CCCCC2)cc1C(C)C,8.49 µM (active)
3,Cc1ccccc1N=C(c1ccccc1)C1C(=O)c2ccccc2C1=O,inactive
4,CSc1ccc(/C=N/NC(=O)CN2CCN(Cc3ccc(Cl)cc3)CC2)cc1,inactive
5,CCOC(=O)c1c(NC(=O)c2ccccc2OCC)sc2c1CCC(CC)C2 (configuration not stated),inactive
6,CCOC(=O)C1=CCN(S(=O)(=O)c2ccc(C)cc2)C1c1cccc(Cl)c1 (configuration not stated),inactive

# Target: Rap guanine nucleotide exchange factor 3 (Homo sapiens) (UniProt O95398)
# Assay: Counterscreen qHTS for antagonist of cAMP-regulated guanine nucleotide exchange factor 3 (EPAC1) (AID 1645888);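 further: fluorescence loss as bound BODIPY-GDP is released from Rap1B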
# Details: Rap1B-BODIPY-GDP nucleotide exchange, fluorescence; series mostly up to 154 µM
# Outline: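 Rap1B-BODIPY-GDP 250 nM + GDP 50 uM; cpds 7-pt, final 9.74 nM–152 uM (activator mode) or from 7.32 nM upwards (inhibitor mode); RT; FI 480/540 nm at 5 and 30 min, then ± cAMP, reread.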
# Sequence of Rap guanine nucleotide exchange factor 3 (Homo sapiens) (O95398 whole entry, looked up): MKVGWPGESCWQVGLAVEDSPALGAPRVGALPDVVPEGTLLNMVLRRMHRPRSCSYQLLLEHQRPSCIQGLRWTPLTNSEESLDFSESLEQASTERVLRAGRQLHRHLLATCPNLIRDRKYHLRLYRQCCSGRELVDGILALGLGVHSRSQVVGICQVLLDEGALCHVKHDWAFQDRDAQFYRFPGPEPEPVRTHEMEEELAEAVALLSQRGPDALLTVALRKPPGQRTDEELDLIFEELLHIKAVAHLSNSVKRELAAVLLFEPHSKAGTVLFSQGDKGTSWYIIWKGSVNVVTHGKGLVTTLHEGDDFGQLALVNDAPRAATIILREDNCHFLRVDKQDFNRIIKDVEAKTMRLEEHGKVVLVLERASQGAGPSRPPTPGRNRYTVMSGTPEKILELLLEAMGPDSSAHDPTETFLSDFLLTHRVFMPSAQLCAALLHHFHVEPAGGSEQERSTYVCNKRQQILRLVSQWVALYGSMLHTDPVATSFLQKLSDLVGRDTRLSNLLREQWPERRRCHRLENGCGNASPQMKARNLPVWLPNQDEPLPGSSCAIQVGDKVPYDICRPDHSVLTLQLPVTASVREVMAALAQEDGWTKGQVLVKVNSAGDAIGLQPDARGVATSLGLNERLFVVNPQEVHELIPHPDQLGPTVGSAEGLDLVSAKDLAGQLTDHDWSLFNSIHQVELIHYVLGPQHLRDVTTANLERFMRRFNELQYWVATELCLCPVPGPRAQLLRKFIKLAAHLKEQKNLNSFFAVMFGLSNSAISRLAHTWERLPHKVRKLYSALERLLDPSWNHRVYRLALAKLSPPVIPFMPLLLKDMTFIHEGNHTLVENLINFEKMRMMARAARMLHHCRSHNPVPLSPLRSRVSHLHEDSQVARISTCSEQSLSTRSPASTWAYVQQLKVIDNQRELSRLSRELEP
Structure (SMILES),"activity change, negative = inhibition",Potency
COc1cccc(C(=O)NC(=S)N2c3ccccc3CC2C)c1OC (configuration not stated),-1.25% [at 30.8 µM],–
COc1ccc(OCC(=O)OCCNC(=O)c2cccnc2)cc1,-8.99% [at 30.8 µM],–
O=C1COc2ccc(C(=O)COC(=O)c3ccc([N+](=O)[O-])cc3Cl)cc2N1,–,inactive
Cc1cccc(C)c1Nc1nn2c(=O)c3cc4c(cc3nc2s1)OCO4,–,inactive
O=C(c1ccco1)N(Cc1cccs1)c1ccc(F)cc1,–,inactive
Cc1ccc(N=Cc2cc(Cc3ccccc3Cl)cc([N+](=O)[O-])c2O)c(O)c1,–,inactive
O=C(O)c1ccc(/C=N/NC(=O)c2ccc(CN3c4cccc5cccc(c45)S3(=O)=O)cc2)cc1,3.17% [at 30.8 µM],–
C/C(Cc1ccccc1)=N\NC(=O)c1cccnc1,-5.84% [at 30.8 µM],–
COc1cccc2c1Oc1ncccc1N(C(=O)CCC(=O)NCc1cccc(C)c1)C2,–,inactive
CCOc1ccc2nc(S(=O)(=O)NC(=O)C3(C)CCN3C(=O)CCc3cccs3)sc2c1 (configuration not stated),-20.4% [at 30.8 µM],–
CCOc1cc(/C=C2\SC(=S)N(NS(=O)(=O)c3ccc(C)cc3)C2=O)ccc1O,–,inactive
COc1ccc(C2c3ccsc3CCN2C(C)=O)cc1 (configuration not stated),–,inactive
CCC(C)(C)NC(=O)C(c1ccccn1)N(C(=O)c1csnn1)C1CCCCC1 (configuration not stated),–,inactive
O=C1CCC/C(=N/NC(=O)c2sc3ccccc3c2Cl)C1,–,inactive
CCN(CC)c1ccc2cc(C(C)=O)c(=O)oc2c1,–,inactive
COC(=O)c1ccccc1NC(=O)c1nn(-c2ccc(OC)cc2)c(=O)c2c1c1ccccc1n2C,–,inactive
CCOC(=O)C1=C(CC)OC(N)=C(C#N)C1c1ccc(OC)c(OC)c1OC (configuration not stated),-16.4% [at 30.8 µM],–
Cc1cccn2cc(CCNC(=O)c3ccco3)nc12,-20.8% [at 30.8 µM],–

Structure (SMILES),"activity change, negative = inhibition",Potency
COC(=O)c1ccc2nc(-c3ccccc3)c(Cc3ccccc3C(F)(F)F)n2c1,–,inactive
Cc1cc(-c2nn(-c3ccccc3F)cc2CN2CCCC(O)C2)c(C)s1 (configuration not stated),-17.9% [at 30.8 µM],–
O=c1[nH][nH]c(-c2ccccc2O)c1C(C[N+](=O)[O-])c1ccc(Cl)cc1Cl (configuration not stated),–,inactive
COc1cccc2c1OC1(C)CC2/C(=C(\C)O)C(=O)N1 (configuration not stated),–,inactive
COc1ccc(S(=O)(=O)NC(CCSC)C(=O)NC2CCCCC2)cc1 (configuration not stated),–,inactive
CSc1ccccc1C(=O)Nc1ccc(C)cc1C,-16.8% [at 30.8 µM],–
Cc1c2cn[nH]c(=O)c2c(C)n1-c1ccccc1,–,inactive
Cc1[nH][nH]c(=O)c1C(c1c(C)[nH][nH]c1=O)c1cn(Cc2cccc3ccccc23)c2ccccc12,–,inactive
CCc1ccccc1N(C)S(=O)(=O)c1ccc2[nH]cc(C(=O)N3CCc4ccccc43)c(=O)c2c1,-6.13% [at 30.8 µM],–
O=C1C2CCCN2C(c2ccccc2F)N1c1cccc(Cl)c1 (configuration not stated),-15.2% [at 30.8 µM],–
CC(=O)NNC(=O)c1sc(=S)n2c1[nH]c(=O)c1sccc12,–,inactive
Cc1ccc(C2CC(=O)Oc3cc(C)c(Br)c(C)c32)cc1 (configuration not stated),–,inactive
O=C(O)c1ccc(N/N=C/c2cccc(C(F)(F)F)c2)cc1,–,inactive
CC(=O)Nc1cc(C(=O)NCc2ccco2)ccc1Sc1ccc(C)cc1,-18.4% [at 30.8 µM],–
O=C(C1=C(O)C(=O)N(c2nc3ccc(Cl)cc3s2)C1c1ccco1)c1ccco1 (configuration not stated),–,inactive
CC1(C(=O)NS(=O)(=O)c2ccc3c(c2)CCO3)CCN1C(=O)C1(c2ccc(Cl)cc2)CCC1 (configuration not stated),-29.8% [at 30.8 µM],–
COc1ccc(N(C(=O)c2ccco2)S(=O)(=O)c2cc(OC)ccc2OC)cc1,–,inactive
COc1ccc(S(=O)(=O)N2CCCCC2)cc1C(C)C,–,inactive
